From PubChem
This is a sample that favours compounds with a hit; in the whole collection about 6.7% have one here.
GDH-TPI inh = inhibits GDH-TPI coupling enzymes, artifact for Mtb FBA screen; GDH-TPI coupled enzyme counterscreen, NADH absorbance; inhibition, % at 4.8 µM; hit rate 1.2% among 360,000; AID 588335; in the data active means inhibition above about 30%;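 further: 0% = DMSO wells and 100% = wells lacking the enzyme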
Bead autofluor = counter-screen for toxin protease inhibitors: compound fluorescence. hit rate 3.1% among 360,000. compound autofluorescence counterscreen, microsphere flow cytometry; hits give high values. AID 624483. fluorescence intensity (no concentration beside the values); in the data active means fluorescence intensity above about 16000; inconclusive means no clear call, values can overlap the other calls
BoNT-F LC inh = inhibitors of Botulinum neurotoxin F light chain protease; AID 588497; hit rate 0.22% among 360,000; Multiplex microsphere protease cleavage assay, flow cytometry; inhibition, % at 10 µM; in the data active means inhibition above about 35%, passing the limit was not always enough; inconclusive means no clear call, values can overlap the other calls; further: plate controls were buffer without enzyme for full effect and enzyme alone for no effect
Anthrax LF inh2 = inhibitors of Bacillus anthracis lethal factor protease; hit rate 0.12% among 360,000; P15917; multiplex microsphere protease cleavage assay, LF; inhibition, % at 10 µM; further: plate controls were buffer without enzyme for full effect and enzyme alone for no effect
FBA Mtb inh = inhibits M. tuberculosis FBA enzyme | purified M. tuberculosis FBA, fluorescence read-out | P9WQA3 | hit rate 2.3% among 360,000 | inhibition, % at 1 µM; in the data active means inhibition above about 27%;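 further: 0% = vehicle and 100% = reference inhibitor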
BoNT-A LC inh2 = blocks Botulinum neurotoxin A light chain protease | AID 588499 | inhibition, % at 10 µM | multiplex microsphere protease substrate cleavage, flow cytometry | hit rate 0.17% among 360,000; further: plate controls were buffer without enzyme for full effect and enzyme alone for no effect
Active calls of the source: *; ? = inconclusive; nt = not tested or not shown; + = active, no number. Unless noted, no stated cut-off is given here; in the data, active means inhibition above about 30%; inconclusive means no clear call, values can overlap the other calls; inactive means below that.

SMILES	GDH-TPI inh	Bead autofluor	BoNT-F LC inh	Anthrax LF inh2	FBA Mtb inh	BoNT-A LC inh2
COc1cccc(S(=O)(=O)Nc2ccc3sc(C)nc3c2)c1	7.6	16651*	-3.2	-3.0	-1.5	-0.2
CC(=O)c1ccc(OCCCC(=O)NC2CCCCC2C)cc1 (stereo not drawn)	-3.0	4111	10.1	1.9	2.9	-1.9
CC(=O)c1ccc(OCC(O)CN2CCN(c3ccc(F)cc3)CC2)cc1 (stereo not drawn)	10.9	3899	?	-6.3	2.2	-1.7
COc1cc(/C=N/NC(=S)Nc2cccc(C(=O)O)c2)ccc1O	32.2*	2677	-3.9	-1.1	3.5	-0.2
COc1ccc(C(=O)C2CCCN(Cc3cnc(C)s3)C2)cc1OC (stereo not drawn)	-0.4	2626	0.3	1.6	-1.5	0.2
C=CCNc1nc(-c2ccc([N+](=O)[O-])cc2)cs1	16.1	2561	-1.8	3.1	3.2	5.7
CCOc1ccccc1N1CCN(Cc2ccc(OC)c(OC)c2OC)CC1	-0.5	21368*	4.8	-4.0	0.9	?
CCN(CC)c1ccc(/C=C(\C#N)c2ccccn2)cc1	2.9	2914	-4.0	-0.6	-14.2	0.2
COc1cc(-c2nn3c(-c4ccccc4)nnc3s2)cc(OC)c1OC	3.7	nt	nt	nt	3.7	nt
COc1ccc(NC(=O)c2ccc(Br)c(S(=O)(=O)N3CCOCC3)c2)cc1	6.0	4264	-15.6	-6.7	2.3	-5.6
Cc1cc(C)cc(OCc2nnc(SCC(=O)c3ccccc3)o2)c1	-3.0	19614*	-1.9	-2.3	0.0	?
O=C(COC(=O)C1CCC1)Nc1ccc(Cl)cn1	-0.8	3917	-6.5	4.2	-1.3	-0.2
CSc1ccc(CN2CCN(S(=O)(=O)Cc3ccccc3)CC2)cc1	-7.7	27972*	-165.3	-27.9	3.7	-103.3
CCCCN(C=O)c1c(CC)nc2c(OCCn3cccc3)cccn12	-1.3	3765	-2.9	-1.3	0.8	-0.6
CCOC(=O)c1cc(=O)n2c(nc3ccccc32)[nH]1	16.2	3603	-2.4	-1.1	+	0.3
CCOC(=O)c1ccc(N=NN(C)C)cc1	36.0*	4355	?	1.7	-0.4	-3.9
CCOC(=O)c1cc(-c2ccccc2)nc2nc(N3CCCCC3)sc12	-9.6	2297	3.3	3.6	18.2	7.3
CCOc1ccccc1CN1CCC(n2nccc2NC(=O)CCc2ccccc2)CC1	6.1	5258	0.9	-0.2	0.7	2.0
CC(=O)Nc1nc(S(=O)(=O)c2ccc(C)cc2)c(Cl)s1	-5.9	3735	-21.5	-7.1	1.5	-2.6
COc1cc(/C=N/NC(=O)c2nc(-c3ccccc3)n(-c3ccccc3)n2)ccc1O	29.9	2131	0.7	-0.6	-1.3	0.3
CCOC(=O)/C(C#N)=C1/C=C(C)NC(c2ccccc2O)=N1	22.9	10689	3.0	-4.4	6.0	0.6
C#CCSc1nnc(-c2cccc3ccccc23)o1	15.5	16238*	-0.5	-4.0	5.9	0.3
CN1C(=O)[C@@H]2[C@H](C1=O)[C@@H]1C(=O)Nc3ccccc3C(=O)N1[C@@H]2c1ccc(F)cc1	6.0	4338	-0.5	3.8	3.6	-0.7
O=C(NNC(=S)Nc1ccc(Cl)cc1Cl)c1ccncc1	12.8	2120	2.1	-1.3	-3.3	-0.2
Cc1ccc(NC(=O)CCC(=O)c2cccs2)cc1	13.7	4439	4.3	-1.0	0.2	0.1
SMILES	GDH-TPI inh	Bead autofluor	BoNT-F LC inh	Anthrax LF inh2	FBA Mtb inh	BoNT-A LC inh2
Cc1cc(Cl)c(OCCN2C(=O)NC(C)(C)C2=O)c(Br)c1	-10.2	20599*	-1.3	-2.2	6.0	0.1
COc1ccc(-c2ccc(C3C(C#N)=C(N)Oc4n[nH]c(C)c43)o2)cc1 (stereo not drawn)	0.6	21391*	-3.9	-0.7	-1.5	?
O=C(Cc1cccs1)N(c1ccc(Cl)cc1)C1C=CS(=O)(=O)C1 (stereo not drawn)	0.0	11069	-8.1	-0.9	-1.9	0.3
COc1ccc2c(c1)C1NC(=S)NC(C)(O2)C1C(=O)Nc1ccc(C)cc1C (stereo not drawn)	5.2	2082	39.6*	0.9	2.3	4.5
CN(C)c1ncc(C(=O)O)cn1	9.7	16816*	-2.8	-1.4	7.5	-1.1
CN1CCc2c(sc3nc(SCC(=O)N4CCOCC4)n(-c4ccc(Cl)cc4)c(=O)c23)C1	50.9*	5642	-3.2	3.5	24.6	3.8
N#Cc1c(N)nc2c(c1-c1ccncc1)CCCCC2	17.5	16184*	-1.2	-5.7	-0.7	-0.3
CC(C)c1ccc(OCC(=O)NC2CCCC2)cc1	3.8	5327	-3.0	-1.2	-1.4	-1.0
COc1ccc(C2CC(c3ccccc3)=NN2c2ccc(S(N)(=O)=O)cc2)cc1OC (stereo not drawn)	18.2	2121	-0.3	0.0	+	0.7
COc1ccc(C(=O)N2N=C(c3ccc(NS(C)(=O)=O)cc3)CC2c2cccs2)cc1 (stereo not drawn)	12.4	3383	-1.7	3.6	0.5	4.7
CCC(=NCCCn1ccnc1)c1c(O)n(-c2ccccc2)c(=O)[nH]c1=O	-12.4	4102	?	-25.2	-3.1	?
CN(C)c1ccc(/C=N\Nc2ccccn2)cc1	75.7*	3275	-4.4	-10.5	2.4	-1.8
CN(CC(=O)Nc1nc2ccccc2s1)S(=O)(=O)c1ccc(Br)cc1	0.5	21220*	3.5	0.0	1.7	3.2
CCn1cc(C(=O)NCCCN2CCCC2)c(=O)c2cc(S(=O)(=O)N3CCc4ccccc4C3)ccc21	2.6	6193	-5.8	-3.4	0.5	-0.2
O=C(CSc1nc(-c2ccccc2)c(-c2ccccc2)[nH]1)NCc1ccco1	7.0	23502*	-1.9	-3.0	4.9	0.3
CC(C)C(C(=O)NCC1CCCO1)N(Cc1ccco1)C(=O)CNS(=O)(=O)c1ccccc1 (stereo not drawn)	-3.8	2380	1.8	-0.4	1.1	-0.3
O=C(NNS(=O)(=O)c1ccccc1[N+](=O)[O-])c1ccc(O)cc1	5.7	24381*	-4.8	0.4	2.1	-1.0
O=C(CCc1nc2sc3c(c2c(=O)[nH]1)CCCC3)NCCOc1ccccc1	4.3	6150	3.7	1.4	-1.4	-3.7
COc1ccc(CN(CC2CCCO2)C(=O)CN2C(=O)C(C)Oc3ccc(C)cc32)cc1OC (stereo not drawn)	-7.7	3865	-3.4	0.2	0.2	0.2
CCCCCC(=O)Nc1cc2[nH]c(=O)cc(COC)c2cc1C	8.8	3945	4.5	0.7	1.5	0.8
CCOc1c2ccc(C(=O)NCc3ccc(OC(F)(F)F)cc3)cc2nn1CC	3.6	3708	-1.3	-4.5	24.3	0.1
COc1ccc(NC(=O)CCc2ccccc2)cc1NC(=O)c1ccco1	5.6	19700*	-4.5	-3.3	0.4	-0.9
CCCSc1nc(N)c(C#N)c(-c2ccc(C)cc2)c1C#N	11.6	5150	-22.2	-1.1	0.7	-0.8
